Experimental data as given in PubChem BioAssay (NCI).
The panel holds about 79,000 compounds, 15% with a hit somewhere; the sample as a whole holds those more often. Activity calls are given as the source filed them. Cut-off read from the data, not from the text of the source: active = growth inhibition above about 70%; inactive = the rest.

Legend:
[1] = NCI Yeast Anticancer Drug Screen. Data for the rad50 strain (AID 155);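 note: 0% = growth of vehicle-only cultures of the same strain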; conditions: S. cerevisiae rad50 strain growth inhibition, stronger effect = higher value
Method in brief: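 Genetically altered yeast (DNA repair pathway); compound treatment; growth inhibition vs vehicle ctrl.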

[2] = NCI Yeast Anticancer Drug Screen. Data for the mec2-1 strain (AID 157); conditions: S. cerevisiae mec2-1 strain, stronger effect = higher value
Method in brief: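 Compounds were applied to mec2-1 yeast cells. Their growth was then compared with that of vehicle-treated cultures to give growth inhibition.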

[3] = NCI Yeast Anticancer Drug Screen. Data for the sgs1 mgt1 strain (AID 161);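 note: 0% = growth of cultures given vehicle only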; conditions: S. cerevisiae sgs1 mgt1 strain, stronger effect = higher value
Method in brief: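 Compounds are added to genetically altered yeast, and growth is compared with cultures given vehicle alone to give percent inhibition.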

[4] = NCI Yeast Anticancer Drug Screen. Data for the cln2 rad14 strain (AID 165);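 note: 0% = growth equal to vehicle treated cultures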; conditions: S. cerevisiae cln2 rad14 strain, stronger effect = higher value
Method in brief: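 Strain: cln2 rad14 yeast, altered in cell cycle control and DNA damage repair. Read-out: growth inhibition vs vehicle.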

[5] = NCI Yeast Anticancer Drug Screen. Data for the bub3 strain (AID 167); conditions: S. cerevisiae bub3 mutant strain, stronger effect = higher value
Method in brief: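 Yeast carrying a defined mutation is treated with each compound, and growth is compared with that of vehicle-exposed cells to give inhibition.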

[6] = NCI Yeast Anticancer Drug Screen. Data for the mlh1 rad18 strain (AID 175); conditions: S. cerevisiae mlh1 rad18 strain growth inhibition, stronger effect = higher value
Method in brief: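 A repair-deficient yeast strain is exposed to test compound, and growth is scored relative to vehicle-treated controls.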

[7] = at 5.0 µM (retest, dose inferred, filed as 0.5)
[8] = at 50.0 µM (retest, dose inferred, filed as 5.0)

Measured: growth inhibition

CCOc1ccc(C=Nc2ccc(/C=C(\C)C(=O)OCCC(C)C)cc2)cc1
active: [1]; [8] 98% | [1]; at 50.0 µM 97.6% | [2]; [7] 72% | [2]; [8] 99% | [2]; at 50.0 µM 98.2% | [3]; [7] 85% | [3]; [8] 99% | [3]; at 50.0 µM 97.5% | [4]; [7] 94% | [4]; [8] 98% | [4]; at 50.0 µM 97.2% | [5]; [7] 86% | [5]; [8] 97% | [5]; at 50.0 µM 82.2% | [6]; [7] 92% | [6]; [8] 99% | [6]; at 50.0 µM 98%
inactive: [1]; [7] 50%

CCCCCCCCCCCOc1cccc(N2C(N)=NC(N)=NC2(C)C)c1
active: [1]; [7] 99% | [1]; [8] 91% | [1]; at 50.0 µM 98.8% | [2]; [7] 99% | [2]; [8] 96% | [2]; at 50.0 µM 99.5% | [3]; [7] 99% | [3]; [8] 96% | [3]; at 50.0 µM 98.6% | [4]; [7] 98% | [4]; [8] 90% | [5]; [7] 98% | [5]; [8] 96% | [5]; at 50.0 µM 99.1% | [6]; [7] 99% | [6]; [8] 95% | [6]; at 50.0 µM 98.7%
inactive: [4]; at 50.0 µM 58.5%

CCCC(C(=O)OCCNC1CCCCC1)c1ccccc1 (stereo not given)
inactive: [1]; [7] 2% | [1]; [8] 18% | [2]; [7] -13% | [2]; [8] 14% | [2]; at 50.0 µM 11.9% | [3]; [7] 0% | [3]; [8] 37% | [3]; at 50.0 µM 63.3% | [4]; [7] -38% | [4]; [8] 47% | [4]; at 50.0 µM 35.1% | [5]; [7] -4% | [5]; [8] 69% | [5]; at 50.0 µM 28.5% | [6]; [7] 2% | [6]; [8] 18% | [6]; at 50.0 µM 55.2%
active: [1]; at 50.0 µM 71.3%

CC12CCC3C(CCC4CC(O)CCC43C)C1CC=CO2 (stereo not given)
inactive: [1]; [7] 1% | [1]; at 50.0 µM 23.4% | [2]; [7] 32% | [2]; at 50.0 µM 50.6% | [3]; [7] 17% | [3]; at 50.0 µM 11.3% | [4]; [7] 0% | [4]; at 50.0 µM -1.5% | [5]; [7] 45% | [5]; at 50.0 µM 59.4% | [6]; [7] 24% | [6]; at 50.0 µM 68.9%
active: [1]; [8] 98% | [2]; [8] 99% | [3]; [8] 99% | [4]; [8] 99% | [5]; [8] 98% | [6]; [8] 99%

CCOC(=O)CC1=NC(=Nc2cc(Cl)ccc2Cl)SC1
active: [3]; at 50.0 µM 79.6% | [5]; [8] 82% | [5]; at 50.0 µM 77.2% | [6]; [8] 75%
inactive: [1]; [7] 21% | [1]; [8] 66% | [1]; at 50.0 µM 64.5% | [2]; [7] 23% | [2]; [8] 56% | [2]; at 50.0 µM 40.8% | [3]; [7] 22% | [3]; [8] 69% | [4]; [7] 24% | [4]; [8] 30% | [4]; at 50.0 µM 25.7% | [5]; [7] 29% | [6]; [7] 38% | [6]; at 50.0 µM 66.5%

O=S(=O)(/C=C/c1cccnc1)/C=C/c1cccnc1
inactive: [1]; [7] 0% | [1]; [8] 2% | [1]; at 50.0 µM -14.1% | [2]; [7] 0% | [2]; [8] -3% | [2]; at 50.0 µM -1.65% | [3]; [7] 1% | [3]; [8] 6% | [3]; at 50.0 µM 5.3% | [4]; [7] 3% | [4]; [8] 10% | [5]; [7] -2% | [5]; [8] 3% | [5]; at 50.0 µM 20.8% | [6]; [7] -4% | [6]; [8] -1% | [6]; at 50.0 µM 1.25%
active: [4]; at 50.0 µM 82.8%

O=C1C(Cl)=C(Cl)C(=O)c2cc(Cl)c(Cl)cc21
active: [1]; [7] 82% | [1]; [8] 99% | [1]; at 50.0 µM 83.9% | [2]; [7] 89% | [2]; [8] 99% | [2]; at 50.0 µM 84% | [3]; [8] 99% | [3]; at 50.0 µM 97.1% | [4]; [7] 86% | [4]; [8] 97% | [4]; at 50.0 µM 88.2% | [5]; [7] 98% | [5]; [8] 98% | [5]; at 50.0 µM 93.5% | [6]; [8] 97% | [6]; at 50.0 µM 87.8%
inactive: [3]; [7] 65% | [6]; [7] 60%

CCCCCCCCCCCCOC(=O)C[N+]1(C)CCCCC1
active: [1]; [7] 92% | [1]; [8] 99% | [2]; [7] 93% | [2]; [8] 99% | [2]; at 50.0 µM 99.8% | [3]; [7] 99% | [3]; [8] 99% | [4]; [8] 99% | [4]; at 50.0 µM 98.5% | [5]; [7] 99% | [5]; [8] 99% | [5]; at 50.0 µM 99.7% | [6]; [8] 99% | [6]; at 50.0 µM 99.5%
inactive: [1]; at 50.0 µM 43.5% | [3]; at 50.0 µM 39.4% | [4]; [7] 67% | [6]; [7] 33%

O=P(O)(CN1CCN(CP(=O)(O)c2ccccc2)CCN(CP(=O)(O)c2ccccc2)CC1)c1ccccc1
inactive: [1]; [7] 17% | [1]; [8] 65% | [2]; [7] 4% | [2]; [8] 61% | [3]; [7] 11% | [3]; [8] 51% | [4]; [7] 12% | [4]; [8] 58% | [4]; at 50.0 µM 60% | [5]; [7] 30% | [6]; [7] 22% | [6]; [8] 53%
active: [1]; at 50.0 µM 86.7% | [2]; at 50.0 µM 81.8% | [3]; at 50.0 µM 85% | [5]; [8] 72% | [5]; at 50.0 µM 88.3% | [6]; at 50.0 µM 80.3%

Oc1ccc(C2CCCCC2)cc1
active: [1]; at 50.0 µM 85.5% | [2]; at 50.0 µM 79.5% | [3]; at 50.0 µM 95.3% | [6]; at 50.0 µM 93.8%
inactive: [1]; [7] 1% | [1]; [8] 59% | [2]; [7] -4% | [2]; [8] 51% | [3]; [7] -10% | [3]; [8] 54% | [4]; [7] -4% | [4]; [8] 37% | [4]; at 50.0 µM 5.7% | [5]; [7] -4% | [5]; [8] 62% | [5]; at 50.0 µM 48.6% | [6]; [7] 0% | [6]; [8] 40%
